In PubChem BioAssay AID1259343 (VanderVen Lab, College of Veterinary Medicine, Cornell …, 2017):
The campaign covered roughly 6,200 compounds. About 2,900 (47%) were called active. So high a share suggests a set chosen from earlier hits. This is one part of the list. Unmarked numbers belong to inactive results. No stated cut-off is given here; in the data, active means inhibition above about 50%; inactive means the rest.

assay: Mycobacterium tuberculosis growth inhibition, primary screen (AID 1259343); details: inhibition: at 10 µM, active compounds read high; outcome: 10 uM

Q: With `COc1ccc(-c2nc(CN(C)Cc3ccc4nsnc4c3)c(C)o2)c(C)c1C` as the compound, how does the inhibition read?
A: 12.7%

Q: With `c1nc(N2CCCCC2)c2c3c(sc2n1)CCCC3` as the compound, how does the inhibition read?
A: 30%

Q: With `CC1CCN(C(=O)c2ccc(-c3ccc(F)c(F)c3)s2)CC1` as the compound, how does the inhibition read?
A: 65.3% (active)

Q: With `CCN1C(=O)SC(Nc2ccc(C)c(Cl)c2)C1=O` (configuration not stated) as the compound, how does the inhibition read?
A: 96.3% (active)

Q: Which inhibition does the source give for `O=C(NCC1(c2ccccc2)CC1)c1cc(Cl)ccc1O` here?
A: 94.2% (active)

Q: Which inhibition does the source give for `Cc1ccc(-c2csc(C=Cc3c(C)noc3C)n2)cc1` here?
A: 43.6%

Q: With `COc1cc(NC(=O)c2ccc3c(c2)NC(=O)C(C)S3)cc(OC)c1` (configuration not stated) as the compound, how does the inhibition read?
A: 31.5%

Q: For `Cc1ccc(Nc2n[nH]nc2C(=O)Nc2ccc(C)cc2Cl)cc1`, which inhibition is on record?
A: 83.6% (active)

Q: With `Cc1ccccc1CNc1cccc([N+](=O)[O-])c1` as the compound, how does the inhibition read?
A: 35.8%

Q: Which inhibition does the source give for `CCC(C)C(=O)Nc1nc(-c2ccc(OC)c(F)c2)cs1` (configuration not stated) here?
A: 0.73%

Q: For `CC1CCC(N(C(=O)Nc2nccs2)C2CC2)CC1` (configuration not stated), which inhibition is on record?
A: 53.1% (active)

Q: For `CCn1nnc2c(N3CCC(Cc4ccccc4)CC3)ncnc21`, which inhibition is on record?
A: 75.6% (active)

Q: With `C(=NC1=NN(c2ccccc2)CC1)N1CCCCCC1` as the compound, how does the inhibition read?
A: -7.42%

Q: For `COc1ccc(C(=O)COC(=O)c2ccccc2[N+](=O)[O-])cc1OC`, which inhibition is on record?
A: -15.5%

Q: For `COCCn1c(SCCc2ccccc2)nc2cc(Cl)ccc2c1=O`, which inhibition is on record?
A: 15.5%

Q: Which inhibition does the source give for `COc1cc(NC(=O)CNCCN2CCOC2=O)ccc1Cl` here?
A: 55.3% (active)

Q: Which inhibition does the source give for `CCCC1CCC(c2ccc(C#N)c(=O)[nH]2)CC1` (configuration not stated) here?
A: 89.8% (active)

Q: Which inhibition does the source give for `CCN1CCc2c(sc(NC(C)=O)c2-c2nc3ccccc3s2)C1` here?
A: 79.4% (active)

Q: Which inhibition does the source give for `CC1CN(c2ccc(-c3nnc(Br)s3)cc2)CC(C)(C)O1` (configuration not stated) here?
A: 10.5%

Q: For `CCSc1nnc(NC(=O)Cc2ccccc2Cl)s1`, which inhibition is on record?
A: 95.5% (active)

Q: With `Oc1ccccc1C1CC(c2ccc3c(c2)OCO3)=NC(c2cccc(F)c2)N1` (configuration not stated) as the compound, how does the inhibition read?
A: -19.4%

Q: For `CC1=NN(c2ccc(C(=O)N(C)Cc3ccccc3O)cc2)CC1`, which inhibition is on record?
A: 23.1%

Q: Which inhibition does the source give for `Cc1ccc(CCC2CCN(C(C)C(=O)Nc3ccc(S(N)(=O)=O)cc3)CC2)cc1` (configuration not stated) here?
A: 3.86%

Q: Which inhibition does the source give for `CCOc1ccc(C2C(c3nc4ccccc4s3)=C(O)C(=O)N2c2cc(C)on2)cc1OC` (configuration not stated) here?
A: 46.5%

Q: Which inhibition does the source give for `C=CCn1c(-c2cc3c(s2)CCC(CC)C3)n[nH]c1=S` (configuration not stated) here?
A: 3.05%

Q: With `O=c1c(Oc2ccc(F)cc2)coc2cc(O)ccc12` as the compound, how does the inhibition read?
A: 103% (active)

Q: Which inhibition does the source give for `CCCc1cc(NCC2CCCO2)n2nc3nc(C)cc(C)c3c2n1` (configuration not stated) here?
A: 98.6% (active)
